The results in this text go back to PubChem BioAssay (NCI).

The nature of assay [1]: NCI Yeast Anticancer Drug Screen. Data for the rad50 strain (AID 155).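 Note: 0% = growth of vehicle-only cultures of the same strain.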 Conditions: S. cerevisiae rad50 strain growth inhibition; at 50.0 µM; hits give high values. The gist of the method:
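A DNA repair-deficient yeast mutant serves as the test organism; compound-induced growth inhibition is calculated against vehicle-treated cells.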

Assay [2] in a line: NCI Yeast Anticancer Drug Screen. Data for the mec2-1 strain (AID 157). As to conditions: S. cerevisiae mec2-1 strain, at 50.0 µM, hits give high values. The procedure, abridged: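 Test agents were screened against the mec2-1 yeast strain, with defined DNA repair or cell cycle alteration. Growth was scored as inhibition against vehicle-only controls.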
A short description of assay [3]: NCI Yeast Anticancer Drug Screen. Data for the sgs1 mgt1 strain (AID 161).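 Note: 0% = growth of cultures given vehicle only.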 Conditions: S. cerevisiae sgs1 mgt1 strain, at 50.0 µM, hits give high values. The gist of the method: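 Genetically altered yeast, compound exposure, growth inhibition relative to vehicle.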
Assay [4] is described as follows: NCI Yeast Anticancer Drug Screen. Data for the cln2 rad14 strain (AID 165).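 Note: 0% = growth equal to vehicle treated cultures.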 As to conditions: S. cerevisiae cln2 rad14 strain, at 50.0 µM, hits give high values. The procedure, abridged: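 Growth of compound-exposed yeast (cln2 rad14 genotype) measured and expressed as inhibition relative to vehicle.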
Assay [5] is described as follows: NCI Yeast Anticancer Drug Screen. Data for the bub3 strain (AID 167). Conditions: S. cerevisiae bub3 mutant strain, at 50.0 µM, hits give high values. The procedure, abridged:
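Inhibition values come from growth of compound-treated mutant yeast normalised to vehicle-treated controls.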

Assay [6] can be described thus: NCI Yeast Anticancer Drug Screen. Data for the mlh1 rad18 strain (AID 175). As to conditions: S. cerevisiae mlh1 rad18 strain growth inhibition; at 50.0 µM; hits give high values. The gist of the method:
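In this whole-cell yeast screen, a strain with altered DNA damage repair is challenged with compound, and its growth is measured against matched vehicle-treated controls.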

The panel holds about 79,000 compounds, 15% with a hit somewhere; the sample as a whole holds those more often. Values without a mark were called inactive. Calls of active or inactive are those of the source. Cut-off read from the data, not from the text of the source: active = growth inhibition above about 70%; inactive = the rest. Where a SMILES comes first, the peptide text is derived from it. [ ]: non-standard residue; d: D form. The star is where a group is joined. ξ: configuration not given here. Boc = CC(C)(C)OC(=O)*; ξV = CC(C)C(N)C(=O)O; OBn = c1ccc(CO*)cc1

As to `O=C(O)CCC(CCC(=O)O)(C(=O)O)C(=O)O`, the growth inhibition in assay [1] was 5.8%; in assay [2] it was -7.85%; in assay [3], -6.1%; in assay [4], -41%; in assay [5], -0.85%; in assay [6] it was 2.9%.
For `Nc1ncnc2c1ncn2[C@@H]1C[C@H]1CO`, the growth inhibition was -39.6% in assay [1]; 10.8% in assay [2]; -23.6% in assay [3]; 12.1% in assay [4]; 20.6% in assay [5]; -23.4% in assay [6].
Regarding `C#CC(NC(C)(C)CC(C)(C)C)C(C)C` (centres undefined), the growth inhibition is 31.1% in assay [1]; 4.25% in assay [2]; 0.55% in assay [3]; 6.8% in assay [4]; 4.1% in assay [5]; 12.2% in assay [6].
For `COc1ccc(CC(C)C(C)Cc2ccc(OC)c(OC)c2)cc1OC` (centres undefined), the growth inhibition in assay [1] is 4.9%; in assay [2], 9.15%; in assay [3], 1.6%; in assay [4], -4.75%; in assay [5], 4.25%; in assay [6] it was -3.6%.
Consider `CN1CCN(c2nc3c(c(=O)n(C)c(=O)n3C)n2C)CC1`, for which the growth inhibition is -4.9% in assay [1]; 5.35% in assay [2]; -18.8% in assay [3]; -6.1% in assay [4]; -11% in assay [5]; 6.2% in assay [6].
With `C[N+]1(C(CO)Cc2c[nH]c3ccccc23)Cc2ccccc2C1` (centres undefined), the growth inhibition was 10.6% in assay [1]; 14.6% in assay [2]; -19.1% in assay [3]; -8.35% in assay [4]; -65.5% in assay [5]; -5.7% in assay [6].
As to `CSCCC(C(=O)O)N(CC1(O)OCC(O)C(O)C1O)N=O` (centres undefined), the growth inhibition in assay [1] was -18.4%; in assay [2], -24.6%; in assay [3] it was -17.6%; in assay [4] it was -9.15%; in assay [5], -11.4%; in assay [6] it was -11.2%.
For the molecule `O=C1C=C(Nc2ccc3ccccc3c2[N+](=O)[O-])c2ccccc2C1=O`, the growth inhibition was 27.2% in assay [1]; 17.4% in assay [2]; 8.05% in assay [3]; -16.4% in assay [4]; 23.2% in assay [5]; 7.1% in assay [6].
As to `CN(CN(C)/N=C/c1ccc(Cl)cc1)/N=C/c1ccc(Cl)cc1`, the growth inhibition in assay [1] is 1.05%; in assay [2], 11.6%; in assay [3] it was 7.95%; in assay [4], 12.8%; in assay [5], -4.8%; in assay [6], 10.1%.
Take `CC(C)C(NC(=O)OC(C)(C)C)C(=O)NCC(=O)OCc1ccccc1` (centres undefined) (Boc-[ξV]-Gly-OBn): the growth inhibition is -37.9% in assay [1]; -36% in assay [2]; 12.2% in assay [3]; -3.3% in assay [4]; -8.6% in assay [5]; -21.6% in assay [6].
On to `O=c1c2cc3ccccc3cc2c(=O)n2n1CC(O)C(Br)C2` (centres undefined), for which the growth inhibition in assay [1] was 64.7%; in assay [2], 20.9%; in assay [3], 36.5%; in assay [4] it was -28.6%; in assay [5], -3.2%; in assay [6] it was 17.7%.
For the molecule `CC(=O)Nc1nc(Cl)c2ncn(C3CCCO3)c2n1` (centres undefined), the growth inhibition in assay [1] was -13%; in assay [2] it was -4%; in assay [3], -9.35%; in assay [4], -33.5%; in assay [5], 0.6%; in assay [6] it was 2.25%.
Turning to `Cc1cc(=O)[nH]c(/N=C(/N)N(C)C)n1`, the growth inhibition in assay [1] is 4.15%; in assay [2] it was -10.8%; in assay [3], 3%; in assay [4], 11.4%; in assay [5], 8.2%; in assay [6] it was 5.05%.
For the molecule `COc1ccc(Nc2nc(NS(=O)(=O)c3cc(C)c(Cl)cc3S)n[nH]2)cc1`, the growth inhibition in assay [1] is 23.4%; in assay [2], 27.9%; in assay [3], 3.65%; in assay [4] it was 24.9%; in assay [5], 16.9%; in assay [6], -4.9%.
Turning to `COC(=O)C1CCCN1C(c1ccccc1)(c1ccccc1)c1ccccc1` (centres undefined), the growth inhibition in assay [1] was -9.45%; in assay [2], -2.2%; in assay [3], -11.5%; in assay [4] it was -2.15%; in assay [5], 2.45%; in assay [6], -23.5%.
As for `CC(=O)O/N=C1\C=Cc2c(no[n+]2[O-])C1=O`, the growth inhibition is -8.9% in assay [1]; -20.3% in assay [2]; -0.7% in assay [3]; 12.1% in assay [4]; -12.5% in assay [5]; -5.35% in assay [6].
Turning to `N#CC1CCCCCCCCCCC(=O)N(CCCl)C1=O` (centres undefined), the growth inhibition in assay [1] was -4.25%; in assay [2], -0.45%; in assay [3] it was 13.2%; in assay [4], 6.2%; in assay [5] it was -12.9%; in assay [6], -7.05%.
Turning to `CC12NC(=O)NC1(C)NC(=O)N2` (centres undefined), the growth inhibition in assay [1] was -8.85%; in assay [2] it was -6.3%; in assay [3], -35.9%; in assay [4] it was -38.9%; in assay [5] it was -29.6%; in assay [6], 11.6%.
Regarding `CCCCCCCCCCCCOc1ccccn1`, the growth inhibition was -11.2% in assay [1]; -33.6% in assay [2]; -7.65% in assay [3]; -7.45% in assay [4]; -11.6% in assay [5]; -4.55% in assay [6].
As to `S=C(Nc1ccc(Cl)cc1)Nc1ccc(Cc2ccc(NC(=S)Nc3ccc(Cl)cc3)cc2)cc1`, the growth inhibition in assay [1] was 53.9%; in assay [2], 36.2%; in assay [3] it was 49.6%; in assay [4], 59.4%; in assay [5] it was 53.6%; in assay [6], 20.4%.
Take `Cc1sc2c(c1C)C(=O)c1cccn1-2`: the growth inhibition in assay [1] was 4.95%; in assay [2] it was -27.8%; in assay [3] it was -21.6%; in assay [4] it was -2.8%; in assay [5] it was -13.9%; in assay [6], -1%.
Consider `Nc1nnc(-c2ccccc2)nn1`, for which the growth inhibition in assay [1] was 4.05%; in assay [2] it was 4%; in assay [3], 12.1%; in assay [4] it was -1.15%; in assay [5] it was 6.55%; in assay [6], 9.25%.
As to `O=C(c1ccncc1)C(C(c1ccccc1)N1CCOCC1)N1CCOCC1` (centres undefined), the growth inhibition was 25.8% in assay [1]; 8.25% in assay [2]; 34% in assay [3]; 39.5% in assay [4]; 13.6% in assay [5]; 4.4% in assay [6].
Take `CC1CC(C#N)=C(NC#N)NC1=O` (centres undefined): the growth inhibition in assay [1] is -0.5%; in assay [2], 12.4%; in assay [3], 19.2%; in assay [4], 5.55%; in assay [5], -0.75%; in assay [6], 9.4%.
`O=C(Nn1c(-c2ccccc2)nc2ccccc2c1=O)c1cccc([N+](=O)[O-])c1`: the growth inhibition in assay [1] is -27.8%; in assay [2] it was -33.9%; in assay [3], -14.2%; in assay [4], 5.5%; in assay [5] it was 23.8%; in assay [6], 3.85%.
On to `CCOC(=O)C(C(=O)OCC)=C1c2ccccc2Oc2ccccc21`, for which the growth inhibition in assay [1] was 39.1%; in assay [2] it was 8%; in assay [3], 14.7%; in assay [4] it was -17.6%; in assay [5] it was 33.5%; in assay [6], 46%.
In the case of `Cc1ccncc1.[O]=[Ge].[O]=[Ge].[O]=[Ge].[O]=[Ge].[O]=[Ge].[O]=[Ge][OH].[O]=[Ge][OH]`, the growth inhibition was -27.3% in assay [1]; -35.4% in assay [2]; -42.5% in assay [3]; -23.1% in assay [4]; -24.8% in assay [5]; -30.1% in assay [6].
In the case of `Cc1csc[n+]1C/C(=N/O)c1ccc(I)cc1`, the growth inhibition is 36.2% in assay [1]; -3.75% in assay [2]; 14.8% in assay [3]; 3.65% in assay [4]; 2.75% in assay [5]; 17.1% in assay [6].
For the molecule `O=P(c1ccccc1)(c1ccccc1)N1CC1c1ccccc1` (centres undefined), the growth inhibition in assay [1] was 8.95%; in assay [2] it was 12.9%; in assay [3], 3.2%; in assay [4] it was -3.45%; in assay [5], 4.6%; in assay [6], 10.1%.
For `S=C(S)N1CCN(c2cccc(Cl)c2)CC1`, the growth inhibition was 40.2% in assay [1]; 16.1% in assay [2]; 58.5% in assay [3]; 44.7% in assay [4]; 47.1% in assay [5]; 70.5% (active) in assay [6].
For `c1ccc(CC2=NCCc3ccccc32)cc1`, the growth inhibition in assay [1] was -16.4%; in assay [2], -28.3%; in assay [3], -3.3%; in assay [4], 1.15%; in assay [5], -2.6%; in assay [6] it was -8.7%.
For the molecule `CC(=O)OCC1OC(OCCCc2ccccc2)C(OC(C)=O)C(OC(C)=O)C1OC(C)=O` (centres undefined), the growth inhibition in assay [1] was 21%; in assay [2], 5.5%; in assay [3], 6.45%; in assay [4], -47.9%; in assay [5] it was -65.9%; in assay [6], 24.9%.
In the case of `CCCCn1c(=S)[nH]c2c(=O)n(C)c(=O)n(C)c21`, the growth inhibition in assay [1] is 4.95%; in assay [2], 4.3%; in assay [3] it was 7.55%; in assay [4] it was -14.4%; in assay [5] it was -7.35%; in assay [6] it was 4%.
Take `O=C(O)c1ccccc1SC1OC(=O)c2ccccc21` (centres undefined): the growth inhibition in assay [1] is -0.45%; in assay [2], -8.75%; in assay [3], 2.35%; in assay [4], -58.7%; in assay [5], 2.75%; in assay [6] it was -1.45%.
For `COc1cc(C(O)C(=O)c2cnc3cc([N+](=O)[O-])ccc3n2)ccc1O` (centres undefined), the growth inhibition in assay [1] was 24.8%; in assay [2] it was 11.3%; in assay [3], -10.8%; in assay [4], 2.15%; in assay [5], -19%; in assay [6], -1.95%.
In the case of `O=C(c1ccccc1)C(N=Nc1ccccc1)(c1ccccc1)c1ccccc1`, the growth inhibition was 4.15% in assay [1]; -6% in assay [2]; -1.8% in assay [3]; -7.05% in assay [4]; -0.85% in assay [5]; 21.6% in assay [6].
Regarding `CCCC(O)C(C)C(O)CC` (centres undefined), the growth inhibition was -9.85% in assay [1]; -30.4% in assay [2]; -22.2% in assay [3]; -3.45% in assay [4]; 1.4% in assay [5]; -1.45% in assay [6].
`CNc1nnnn1C1OC(CO)C(O)C1O` (centres undefined): the growth inhibition is -2.15% in assay [1]; -8.9% in assay [2]; -9.6% in assay [3]; 9.35% in assay [4]; -10.7% in assay [5]; -21.4% in assay [6].
In the case of `O=[N+]([O-])c1ccc(-c2ccccc2-c2ccccc2)cc1`, the growth inhibition in assay [1] was 3.9%; in assay [2], -2.8%; in assay [3] it was 8.25%; in assay [4] it was -38.1%; in assay [5], 3.5%; in assay [6], -22.9%.
